Data on 40 sequences can be found in the OligoGym collection.
Also: reference of the scale not given here.

The target of the first assay is C20orf54. The assay can be described thus: pooled miR-30 sensor sort-seq; sequence = guide strand. The following applies: shRNA.
For TATCGTTATCTGCTTGTCTTGT, the sensor-assay potency score (higher = more potent) was 0.0273. The same measure, in the same setting: the value for TTTCTCCTCTAGATACCCCTGG was 0.0398. TTGACGTAACTGAGGCAGCCGC had a sensor-assay potency score (higher = more potent) of -1.38. The sequence TTCCCTTCTAACACCCTTGGGC had a sensor-assay potency score (higher = more potent) of 0.125. In turn, TCAGTGACATTGACGCAGGTAG gave a sensor-assay potency score (higher = more potent) of -0.422.

Regarding TGAAGAGGTGCAGTCCACCAGG, the sensor-assay potency score (higher = more potent) was -0.698. Same read-out and setting: the figure for ATCTCAGTGACATTGACGCAGG is -1.25; for TTCTCCTCTAGATACCCCTGGC it is -0.528.

A further assay deals with C21orf70. The assay is described as above. The following applies: shRNA.
TCCAGCTTCTGCACCAAGGCGC showed a sensor-assay potency score (higher = more potent) of -0.982.

In turn, TTGCTCACGCCTCAGCTTCATT yielded a sensor-assay potency score (higher = more potent) of -1.27. Sequence TTTATTGAGCCCCACAACCGAC gave a sensor-assay potency score (higher = more potent) of -1.2. Sequence TTGGTGTTGATGAACGCCCAGT gave a sensor-assay potency score (higher = more potent) of -0.833. Still for that read-out and setting: the value for TTTTCTGCAACCATTGCTCACG was -0.501; that for TTGAGCCCCACAACCGACCAGA was -0.652; that for TTTTATGGCTTCGATTTTCTGC was -0.59. Still for that read-out and setting: the value for TTCGATTTTCTGCAACCATTGC was -1.09; that for ATTTTCTGCAACCATTGCTCAC was -1.16. Same read-out and setting: the figure for TCTTCCAGCTGCATCTGCCGGG is -0.496; for TTCTGCACCAAGGCGCTGGGGT it is -0.84; for TTCTTGGGCAAAACGGTCTTGG it is -0.889.

For the next assay, the target named is C2orf55. The description is as above. The following applies: shRNA.
On to TTGTTTGCCACAATACACTGGC, for which the sensor-assay potency score (higher = more potent) worked out at 0.782. For the sequence TTGAATTTAGATTTTTTCTTTC, the sensor-assay potency score (higher = more potent) is -0.493.

On to TTATTTTTGGAAACAGTCTATG, for which the sensor-assay potency score (higher = more potent) was -0.924. TTTGTTTGCCACAATACACTGG came in with a sensor-assay potency score (higher = more potent) of -0.196. TTAGATTTTTTCTTTCCTGTGC: the sensor-assay potency score (higher = more potent) worked out at 0.654. The same measure, in the same setting: the figure for TTGATGATAAAATCAATCTTTA is -0.855; for TTTTTGGAAACAGTCTATGAAT it is -1.5. Same read-out and setting: the value for TTTCTGGCAAGTTCCATCCAGG was -0.596; that for TTATCCTCTTTGTTTTGCCTGG was -0.575. For ATTATTTTTGGAAACAGTCTAT, the sensor-assay potency score (higher = more potent) is -0.496. Sequence TTTGCCACAATACACTGGCAGT had a sensor-assay potency score (higher = more potent) of -1.43. Take TTTCTTTCTGGCAAGTTCCATC: the sensor-assay potency score (higher = more potent) was -0.776.

A further assay concerns the target C2orf57. The description is as above. The following applies: shRNA.
For TCTCTCAGGAACACTCGCCATT, the sensor-assay potency score (higher = more potent) is -1.27. The same measure, in the same setting: the value for TTGTCTTTGTCTCCAGATGTTG was -1.39; that for ATTTGTGACATCTTGTCTTTAC was -1.19. For TTCTGGAACAACTGCACTCTTG, the sensor-assay potency score (higher = more potent) was -1.11. Sequence TAGACCTGCTGTCATCCACGTT returned a sensor-assay potency score (higher = more potent) of -1.17. Same read-out and setting: the value for TTCTCCTCAGCAGACTTGGTGG was -0.95; that for TTGTCCTTGCGTCTTGAACCTG was -1.12; that for TGTCCTTGCGTCTTGAACCTGC was 0.175.
